Of roughly 7,900 targets only a part is listed; those with a hit were picked by preference. About 0.6% of all pairs of compound and target were hits. Values without a mark were called inactive.
Legend:
Experiment in all cases: log2 fold change, soluble protein after heating vs DMSO (PISA); higher = thermal stabilisation; K562 cells, 10 uM, 30 min; active = over 0.2 and 3.5 SD of the protein, either way, in both replicates (recomputed)
erlotinib = compound: C#Cc1cccc(Nc2ncnc3cc(OCCOC)c(OCCOC)cc23)c1 [erlotinib]
Outline: (§1)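 Thermal stability values are relative to control samples and come from duplicates. They are expressed as log2 fold changes. For measurement, K562 cells (2×10^6 cells/mL) received 10 μM compound for 30 min, and aliquots were heated for 3 min over 48°C-58°C, pooled, and extracted at 4°C in PBS with 0.5% NP-40. Soluble protein, the supernatant after 21,000xg for 90 min, was quantified by TMTpro 16plex LC-MS/MS with equalised channel sums.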

[1] = compound: C/C(=N\NC(=O)C1=CC(=CC=C1)S(=O)(=O)N2CCOCC2)/C3=C(C=CC(=C3)Cl)O
Outline: as §1

[2] = compound: C1=CC(=CC=C1C2=NC3=C(N2)C=C(C=C3)C(=O)N)OC4=CC=C(C=C4)Cl
Outline: as §1

[3] = compound: C1=CC2=C(C=CC(=C2)/C=C\3/C(=O)NC(=NCC4=CC=CS4)S3)N=C1
Outline: as §1

[4] = compound: C1=CC2=NC=CN=C2C=C1/C=C/3\C(=O)NC(=O)S3
Outline: as §1

[5] = compound: C1=CC=C(C=C1)C2=NC(=C(N2)C3=CC=NC=C3)C4=CC(=C(C=C4)Cl)O
Outline: as §1

[6] = compound: C1=CC=C2C(=C1)C3=NNC4=CC=CC(=C43)C2=O
Outline: as §1

[7] = compound: C1CCN(C1)C(=O)NC2=CC=CC(=C2)NC3=NC=C(C(=N3)NCCC4=CN=CN4)Br
Outline: as §1

[8] = compound: C1CN(CCC1(CC2=CC=C(C=C2)Cl)N)C3=NC=NC4=C3C=CN4
Outline: as §1

IRAK-1-4 Inhibitor I = compound: C1COCCN1CCN2C3=CC=CC=C3N=C2NC(=O)C4=CC(=CC=C4)[N+](=O)[O-] [IRAK-1-4 Inhibitor I]
Outline: as §1

ibrutinib = compound: C=CC(=O)N1CCC[C@@H](n2nc(-c3ccc(Oc4ccccc4)cc3)c3c(N)ncnc32)C1 [ibrutinib]
Outline: as §1

[9] = compound: CC(=O)c1cnc2ccc(-c3cc(Cl)c(O)c(Cl)c3)nc2c1N[C@H]1CC[C@H](CN(C)C)CC1
Outline: as §1

ralimetinib = compound: CC(C)(C)Cn1c(N)nc2ccc(-c3[nH]c(C(C)(C)C)nc3-c3ccc(F)cc3)nc21 [ralimetinib]
Outline: as §1

[10] = compound: CC(C)C1=C2N=C(C=C(N2N=C1)NCC3=CC=CC=C3)NCCCCCCN
Outline: as §1

[11] = compound: CC(C)C[C@@H](C=O)NC(=O)[C@H](CC(C)C)NC(=O)[C@H](CC(C)C)NC(=O)OCc1ccccc1
Outline: as §1

pinometostat = compound: CC(C)N(C[C@H]1O[C@@H](n2cnc3c(N)ncnc32)[C@H](O)[C@@H]1O)[C@H]1C[C@@H](CCc2nc3cc(C(C)(C)C)ccc3[nH]2)C1 [pinometostat]
Outline: as §1

[12] = compound: CC1=C(C(CC(=O)N1)C2=CC=C(C=C2)C(F)(F)F)C(=O)NC3=C(C=C4C(=C3)C=NN4)F
Outline: as §1

[13] = compound: CC1=C(C2=C(C=C1)C(=O)C3=CC=CC=C3N2CCCN)C
Outline: as §1

[14] = compound: C1=CC(=C(C=C1Cl)C2=NC3=NC=CN=C3C(=N2)NC4=CC=NC=C4)F
Outline: as §1

[15] = compound: CC(C)(O)CC(=O)NCCn1ccc2ncnc(Nc3ccc(Oc4cccc(C(F)(F)F)c4)c(Cl)c3)c21
Outline: as §1

Sequence of UniProt Q9NY26 (Q9NY26 whole entry, looked up): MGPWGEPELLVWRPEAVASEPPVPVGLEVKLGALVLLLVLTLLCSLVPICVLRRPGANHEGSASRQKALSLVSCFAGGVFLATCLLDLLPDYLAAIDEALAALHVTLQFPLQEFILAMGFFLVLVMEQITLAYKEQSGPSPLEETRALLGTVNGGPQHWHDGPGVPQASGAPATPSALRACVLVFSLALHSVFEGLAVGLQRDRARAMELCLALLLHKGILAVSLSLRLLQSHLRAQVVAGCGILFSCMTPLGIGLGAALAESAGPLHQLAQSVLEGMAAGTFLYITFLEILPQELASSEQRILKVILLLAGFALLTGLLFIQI
Sequence of UniProt Q9BWG4 (Q9BWG4 whole entry, looked up): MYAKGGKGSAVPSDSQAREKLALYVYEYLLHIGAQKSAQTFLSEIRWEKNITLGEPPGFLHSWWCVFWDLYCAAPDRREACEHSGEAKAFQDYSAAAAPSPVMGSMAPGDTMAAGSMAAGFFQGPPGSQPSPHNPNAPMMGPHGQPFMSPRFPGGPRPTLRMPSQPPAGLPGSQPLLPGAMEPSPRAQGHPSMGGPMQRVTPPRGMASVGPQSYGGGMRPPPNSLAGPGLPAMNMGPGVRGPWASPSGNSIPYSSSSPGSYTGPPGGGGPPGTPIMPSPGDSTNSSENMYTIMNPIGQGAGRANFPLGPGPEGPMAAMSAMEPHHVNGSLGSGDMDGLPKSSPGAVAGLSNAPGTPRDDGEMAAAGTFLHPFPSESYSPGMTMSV
Sequence of UniProt Q8N9U0 (Q8N9U0 whole entry, looked up): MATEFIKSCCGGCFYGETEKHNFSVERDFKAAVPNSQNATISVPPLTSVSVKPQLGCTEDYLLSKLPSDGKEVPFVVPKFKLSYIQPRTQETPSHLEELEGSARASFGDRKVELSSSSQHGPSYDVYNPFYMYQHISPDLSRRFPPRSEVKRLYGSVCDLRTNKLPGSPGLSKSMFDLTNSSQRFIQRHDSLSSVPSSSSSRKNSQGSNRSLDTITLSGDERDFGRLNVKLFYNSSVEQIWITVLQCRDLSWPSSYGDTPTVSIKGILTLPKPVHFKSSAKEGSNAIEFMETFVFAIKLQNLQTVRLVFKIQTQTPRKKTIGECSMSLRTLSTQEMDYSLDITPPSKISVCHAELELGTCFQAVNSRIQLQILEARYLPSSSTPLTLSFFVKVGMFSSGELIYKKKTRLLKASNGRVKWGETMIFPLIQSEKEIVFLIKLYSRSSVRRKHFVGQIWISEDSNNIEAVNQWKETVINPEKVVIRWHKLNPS
Sequence of UniProt P36956 (P36956 whole entry, looked up): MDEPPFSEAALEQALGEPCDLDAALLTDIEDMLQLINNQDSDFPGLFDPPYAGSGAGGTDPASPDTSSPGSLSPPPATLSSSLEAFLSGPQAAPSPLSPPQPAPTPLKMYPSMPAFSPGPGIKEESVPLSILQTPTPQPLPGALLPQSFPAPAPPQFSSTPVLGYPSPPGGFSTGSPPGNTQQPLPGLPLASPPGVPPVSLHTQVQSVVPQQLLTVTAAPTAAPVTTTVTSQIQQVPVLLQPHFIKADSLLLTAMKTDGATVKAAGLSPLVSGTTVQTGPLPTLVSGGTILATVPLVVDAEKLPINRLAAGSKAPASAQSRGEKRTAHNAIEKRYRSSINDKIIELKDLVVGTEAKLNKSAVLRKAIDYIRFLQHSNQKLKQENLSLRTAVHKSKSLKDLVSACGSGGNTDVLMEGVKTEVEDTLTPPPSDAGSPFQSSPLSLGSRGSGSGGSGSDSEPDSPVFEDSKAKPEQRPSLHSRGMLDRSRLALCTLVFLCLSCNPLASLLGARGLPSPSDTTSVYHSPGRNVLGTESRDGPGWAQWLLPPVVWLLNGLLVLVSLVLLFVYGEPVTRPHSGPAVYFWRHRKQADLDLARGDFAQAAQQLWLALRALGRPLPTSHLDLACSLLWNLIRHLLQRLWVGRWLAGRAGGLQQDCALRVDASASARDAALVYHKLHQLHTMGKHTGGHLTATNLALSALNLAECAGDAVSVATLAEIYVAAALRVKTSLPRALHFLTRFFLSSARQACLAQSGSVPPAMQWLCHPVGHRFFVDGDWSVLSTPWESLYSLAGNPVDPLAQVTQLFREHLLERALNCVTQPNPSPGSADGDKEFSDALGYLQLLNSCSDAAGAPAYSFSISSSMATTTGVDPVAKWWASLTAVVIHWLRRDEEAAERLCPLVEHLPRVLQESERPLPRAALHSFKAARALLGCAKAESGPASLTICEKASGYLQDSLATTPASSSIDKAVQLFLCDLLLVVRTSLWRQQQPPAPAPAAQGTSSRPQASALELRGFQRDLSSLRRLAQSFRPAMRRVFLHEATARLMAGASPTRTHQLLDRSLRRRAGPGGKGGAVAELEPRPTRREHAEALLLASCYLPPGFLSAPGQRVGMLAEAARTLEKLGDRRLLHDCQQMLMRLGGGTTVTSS
Sequence of UniProt Q9BYN0 (Q9BYN0 whole entry, looked up): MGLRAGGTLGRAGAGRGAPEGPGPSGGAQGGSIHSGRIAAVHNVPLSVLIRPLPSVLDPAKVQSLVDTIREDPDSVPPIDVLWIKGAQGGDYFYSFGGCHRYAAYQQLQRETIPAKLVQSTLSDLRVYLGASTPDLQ
Sequence of UniProt Q9BYX2 (Q9BYX2 whole entry, looked up): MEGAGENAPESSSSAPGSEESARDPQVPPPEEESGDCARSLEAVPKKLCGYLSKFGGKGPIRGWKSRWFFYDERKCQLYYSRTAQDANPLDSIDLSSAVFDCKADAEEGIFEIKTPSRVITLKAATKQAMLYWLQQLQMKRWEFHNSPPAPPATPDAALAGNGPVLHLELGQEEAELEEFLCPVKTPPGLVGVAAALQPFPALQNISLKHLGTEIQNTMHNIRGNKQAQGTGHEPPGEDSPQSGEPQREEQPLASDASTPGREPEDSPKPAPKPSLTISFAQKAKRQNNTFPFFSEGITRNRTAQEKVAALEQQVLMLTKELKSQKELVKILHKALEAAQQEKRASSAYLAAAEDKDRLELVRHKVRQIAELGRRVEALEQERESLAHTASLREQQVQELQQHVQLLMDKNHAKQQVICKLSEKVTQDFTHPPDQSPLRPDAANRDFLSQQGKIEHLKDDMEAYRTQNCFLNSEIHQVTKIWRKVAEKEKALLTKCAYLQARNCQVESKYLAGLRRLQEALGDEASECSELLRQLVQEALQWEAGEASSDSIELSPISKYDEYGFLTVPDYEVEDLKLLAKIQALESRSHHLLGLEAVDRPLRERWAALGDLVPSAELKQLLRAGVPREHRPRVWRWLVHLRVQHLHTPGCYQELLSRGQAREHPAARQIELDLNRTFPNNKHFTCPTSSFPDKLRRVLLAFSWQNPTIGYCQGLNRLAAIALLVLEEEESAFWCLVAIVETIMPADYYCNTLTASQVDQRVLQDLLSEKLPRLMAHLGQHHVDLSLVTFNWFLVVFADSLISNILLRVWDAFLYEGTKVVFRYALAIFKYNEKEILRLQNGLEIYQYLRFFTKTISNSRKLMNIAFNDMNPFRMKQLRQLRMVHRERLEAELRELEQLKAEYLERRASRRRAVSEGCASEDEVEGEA
Sequence of UniProt P35711 (P35711 whole entry, looked up): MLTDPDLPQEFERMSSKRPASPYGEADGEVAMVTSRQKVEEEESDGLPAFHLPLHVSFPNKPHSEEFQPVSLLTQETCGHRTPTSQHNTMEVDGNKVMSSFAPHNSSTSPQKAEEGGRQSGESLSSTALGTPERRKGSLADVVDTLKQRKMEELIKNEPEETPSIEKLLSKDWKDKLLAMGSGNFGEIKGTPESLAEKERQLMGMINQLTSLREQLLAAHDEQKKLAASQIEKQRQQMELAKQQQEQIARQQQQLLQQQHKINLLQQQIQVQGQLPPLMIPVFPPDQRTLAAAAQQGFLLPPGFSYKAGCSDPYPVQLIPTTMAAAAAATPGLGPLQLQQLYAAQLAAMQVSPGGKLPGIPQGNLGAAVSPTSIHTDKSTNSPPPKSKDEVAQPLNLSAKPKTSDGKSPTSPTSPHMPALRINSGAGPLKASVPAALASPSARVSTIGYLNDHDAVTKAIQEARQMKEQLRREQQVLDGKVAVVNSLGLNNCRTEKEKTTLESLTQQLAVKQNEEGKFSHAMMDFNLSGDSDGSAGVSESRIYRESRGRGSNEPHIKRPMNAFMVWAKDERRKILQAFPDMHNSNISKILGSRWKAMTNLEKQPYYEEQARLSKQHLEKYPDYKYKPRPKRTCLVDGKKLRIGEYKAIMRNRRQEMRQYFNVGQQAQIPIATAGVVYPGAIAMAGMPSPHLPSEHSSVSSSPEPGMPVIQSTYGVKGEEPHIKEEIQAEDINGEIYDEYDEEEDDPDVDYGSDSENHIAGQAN

| Target | log2 fold change (erlotinib) | log2 fold change [1] | log2 fold change [2] | log2 fold change [3] | log2 fold change [4] | log2 fold change [5] | log2 fold change [6] | log2 fold change [7] | log2 fold change [8] | log2 fold change (IRAK-1-4 Inhibitor I) | log2 fold change (ibrutinib) | log2 fold change [9] | log2 fold change (ralimetinib) | log2 fold change [10] | log2 fold change [11] | log2 fold change (pinometostat) | log2 fold change [12] | log2 fold change [13] | log2 fold change [14] | log2 fold change [15] |
| --- | --- | --- | --- | --- | --- | --- | --- | --- | --- | --- | --- | --- | --- | --- | --- | --- | --- | --- | --- | --- |
| SOX5 (UniProt P35711) | 0.009 | 0.006 | 0.125 | 0.047 | 0.018 | -0.049 | 0.012 | -0.069 | 0.095 | 0.067 | 0.115 | -0.028 | 0.037 | -0.086 | 0.368 | -0.088 | -0.051 | -0.081 | – | – |
| SRXN1 (UniProt Q9BYN0) | – | 0.335 | – | 0.036 | 0.031 | 0.004 | -0.017 | -0.021 | 0.048 | -0.291 | -0.013 | 0.12 | -0.134 | – | -0.024 | 0.187 | 0.045 | -0.026 | 0.097 | -0.201 |
| TC2N (UniProt Q8N9U0) | – | 0.038 | – | 0.362 | – | -0.021 | 0.054 | 0.042 | -0.004 | – | – | -0.486 | -0.036 | – | 0.028 | – | -0.364 | 0.014 | – | – |
| SREBF1 isoform 4 (UniProt P36956) | 0.034 | – | 0.001 | – | 0.068 | – | – | – | – | 0.008 | 0.025 | – | – | -0.077 | – | -0.088 | – | – | 0.045 | -0.404 |
| SSBP4 (UniProt Q9BWG4) | 0.08 | 0.076 | 0.043 | -0.054 | -0.056 | -0.052 | -0.099 | 0.022 | -0.024 | 0.013 | 0.001 | -0.081 | -0.131 | 0.058 | 0.011 | 0.09 | 0.013 | 0.015 | – | – |
| SLC39A1 (UniProt Q9NY26) | 0.123 | – | 0.053 | – | – | – | – | – | – | – | – | – | – | -1.06 (active) | – | – | – | – | – | – |
| TBC1D2 (UniProt Q9BYX2) | – | 0 | – | 0.063 | – | – | -0.006 | – | – | – | – | -0.208 | – | – | – | – | – | – | -0.042 | 0.007 |
| SRCAP (UniProt Q6ZRS2) | 0.039 | – | 0.031 | – | 0.117 | -0.191 | – | 0.059 | -0.254 | -0.42 (active) | 0 | – | 0.036 | 0.046 | 0.12 | 0.037 | 0.078 | 0.103 | – | – |
